Where “and” joins values, the source holds several entries; their conditions need not be identical. Equal entries are not always repeated. In all, about 5,500 compounds went through this assay and about 2,000 (36%) were called active. About 18% were inconclusive and are not listed. Cut-off read from the data, not from the text of the source: active = normalized growth mostly below about 0.91 (no sharp cut-off); inconclusive = no clear call, values can overlap the other calls; inactive = mostly above about 0.92. This is one part of the list.
Test: chemical genetic growth profiling, strain panel (AID 1159580);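 note: tested at 20 µM; growth read once vehicle control cultures reached saturation at 30 °C; 1 = growth at the plate median or of vehicle wells; lower values mean less growth of the strain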
Conditions: S. cerevisiae deletion strains, growth OD

Measured: normalized growth

O=[N+]([O-])c1cc(O)c(O)c([N+](=O)[O-])c1
inactive: locus YAL021C, strain ccr4, hits give low values 1.01 | locus YAL026C, strain drs2, hits give low values 1.01 | locus YAL030W, strain snc1, hits give low values 1.02 | locus YAL040C, strain CLN3, hits give low values 0.986 | locus YBL061C, strain skt5, hits give low values 1.01 | locus YBR009C, strain hhf1, hits give low values 1.07 | locus YBR021W, strain FUR4, hits give low values 0.953 | locus YBR023C, strain chs3, hits give low values 1.03 | locus YBR171W, strain sec66, hits give low values 1.01 | locus YBR229C, strain ROT2, hits give low values 1.01 | locus YBR231C, strain swc5, hits give low values 0.983 | locus YBR279W, strain paf1, hits give low values 1.03 | locus YCL011C, strain gbp2, hits give low values 1.03 | locus YCL016C, strain dcc1, hits give low values 1.05 | locus YCL029C, strain bik1, hits give low values 0.984 | locus YCL061C, strain MRC1 (second series), hits give low values 0.993 | locus YCL061C, strain MRC1, hits give low values 1.03 | locus YCL069W, strain vba3, hits give low values 1.01 | locus YCR088W, strain abp1, hits give low values 1 | locus YDL005C, strain med2, hits give low values 1.02 | locus YDL035C, strain GPR1, hits give low values 1 | locus YDL040C, strain nat1, hits give low values 1.02 | locus YDL074C, strain BRE1, hits give low values 1.01 | locus YDL101C, strain DUN1, hits give low values 1.01 | locus YDL185W, strain tfp1, hits give low values 0.967 | locus YDL192W, strain arf1, hits give low values 0.988 | locus YDR001C, strain nth1, hits give low values 0.998 | locus YDR069C, strain doa4, hits give low values 0.996 | locus YDR101C, strain arx1, hits give low values 0.997 | locus YDR137W, strain rgp1, hits give low values 0.982 | locus YDR150W, strain NUM1, hits give low values 1.01 | locus YDR159W, strain sac3, hits give low values 0.957 | locus YDR162C, strain NBP2, hits give low values 0.999 | locus YDR195W, strain ref2 0.992 | locus YDR297W, strain sur2, hits give low values 1.01 | locus YDR318W, strain mcm21, hits give low values 0.987 | locus YDR334W, strain swr1, hits give low values 1.01 | locus YDR335W, strain msn5, hits give low values 1.01 | locus YDR363W, strain ESC2, hits give low values 1.06 | locus YDR388W, hits give low values 0.978 | locus YDR392W, strain spt3, hits give low values 1.08 | locus YDR502C, strain sam2, hits give low values 1 | locus YEL003W, strain gim4, hits give low values 1.02 | locus YEL037C, strain rad23, hits give low values 1.01 | locus YEL061C, strain CIN8 (second series), hits give low values 1 | locus YEL061C, strain CIN8, hits give low values 1 | locus YER002W, strain NOP16, hits give low values 0.996 | locus YER015W, strain faa2, hits give low values 1.01 | locus YER016W, strain bim1, hits give low values 0.995 | locus YER110C, hits give low values 0.99 | locus YER111C, strain swi4, hits give low values 1 | locus YER155C, strain BEM2 (second series), hits give low values 0.992 | locus YER155C, strain BEM2, hits give low values 0.993 | locus YER167W, strain BCK2, hits give low values 1.02 | locus YFR010W, strain ubp6, hits give low values 1.01 | locus YGL078C, strain dbp3, hits give low values 0.976 | locus YGL086W, strain mad1, hits give low values 1 | locus YGL167C, strain pmr1, hits give low values 1.02 | locus YGL173C, strain kem1, hits give low values 1.01 | locus YGL227W, strain vid30, hits give low values 1.01 | locus YGL240W, strain doc1, hits give low values 0.998 | locus YGL248W, strain PDE1, hits give low values 1.03 | locus YGL253W, strain hxk2, hits give low values 0.959 | locus YGR078C, strain PAC10, hits give low values 1.01 and 0.977 | locus YGR135W, strain pre9, hits give low values 0.969 | locus YGR229C, strain SMI1, hits give low values 0.983 | locus YGR252W, strain gcn5, hits give low values 0.849 | locus YHR013C, strain ard1, hits give low values 1.05 | locus YHR027C, strain rpn1, hits give low values 1.01 | locus YHR030C, strain SLT2, hits give low values 0.996 | locus YHR079C, strain IRE1 (second series), hits give low values 0.994 | locus YHR094C, strain hxt1, hits give low values 0.972 | locus YHR129C, strain ARP1, hits give low values 1 | locus YHR142W, strain chs7, hits give low values 1.01 | locus YHR200W, strain rpn10, hits give low values 0.991 | locus YIL066C, strain RNR3, hits give low values 1.01 | locus YIL073C, strain SPO22, hits give low values 0.99 | locus YIL125W, strain kgd1, hits give low values 0.972 | locus YIR030C, strain dcg1, hits give low values 0.976 | locus YJL092W, strain hpr5, hits give low values 1.02 | locus YJL095W, strain BCK1 (second series), hits give low values 1.02 | locus YJL095W, strain BCK1, hits give low values 0.987 | locus YJL115W, strain asf1, hits give low values 1.01 | locus YJL129C, strain trk1, hits give low values 1.01 | locus YJL134W, strain LCB3, hits give low values 1.01 | locus YJL154C, strain vps35, hits give low values 1.01 | locus YJL164C, strain tpk1, hits give low values 1.06 | locus YJL166W, strain qcr8, hits give low values 1.01 | locus YJL168C, strain set2, hits give low values 0.978
